# Screens from PubChem.
# 12-hLO inh: blocks human 12-lipoxygenase activity. P18054. purified 12-hLO, xylenol orange hydroperoxide absorbance. Potency, µM (highest dose often 57.1 µM), for the others: top-dose activity change, negative = inhibition, actives largely listed as inhibitors. hit rate 0.12% among 150,000. AID 1452; note: potency is the fitted concentration of half-maximal effect; nearly all actives have a fitted effect of over 55% in size
#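 Lipoxygenase turnover measured by absorbance at 573 and 405 nm after Fe-XO development. Human 12hLO 150 nM, arachidonate 40 uM, pH 7.0 Hepes buffer with detergent; 15 min compound preincubation, 30 min reaction.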
# IMPase inh: cell-permeable inhibitors of inositol monophosphatase (IMPase); P97697; CHO-M1 cells, IP1 accumulation, HTRF TR-FRET ratio; inhibition (IP1 accumulation), % at 46.1 µM; 120,000 tested, under 10 active; active = well fitted curve in the direction sought with a large enough effect in the signal ratio, not every such curve was filed as active; inconclusive = small, poorly fitted or top-dose-only effect, or a change in a side signal; inactive = no such curve, though single readings can be large or run the other way; the % refers to the signal ratio;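 note: cells stimulated with carbachol in lithium chloride buffer; plate controls were DMSO basal wells for no effect and reference inhibitor wells for full effect; higher means more IMPase inhibition seen as more IP1 and lower FRET ratio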
# Target sequence (P97697 whole entry, looked up): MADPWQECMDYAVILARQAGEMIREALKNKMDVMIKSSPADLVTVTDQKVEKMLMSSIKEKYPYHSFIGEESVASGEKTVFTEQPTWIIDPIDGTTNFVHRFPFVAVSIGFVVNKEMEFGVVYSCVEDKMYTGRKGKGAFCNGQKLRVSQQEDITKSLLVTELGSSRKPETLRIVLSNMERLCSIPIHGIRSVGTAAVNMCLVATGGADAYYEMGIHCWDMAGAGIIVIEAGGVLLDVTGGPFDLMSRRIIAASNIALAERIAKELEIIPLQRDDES
#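 Cellular IMPase inhibition is scored as a rise in cytosolic IP1, detected by competitive TR-FRET between d2-labelled IP1 and a europium anti-IP1 antibody. M1-expressing CHO cells were stimulated with carbachol for 30 min at 37C, with lithium (50 mM LiCl) present in the buffer.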
# PNC inhibitor: blocks assembly of the perinucleolar compartment | hit rate 3.1% among 140,000 | PC3M PTB-GFP, PNC prevalence imaging, 16 h; active compounds read low | activity change (PNC), negative = inhibition, % at 10 µM;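 active = readout at or below -70, meaning at least 70% loss of cells showing the perinucleolar compartment, a nuclear body marking cancer cells; inconclusive = readout between -30 and a set limit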;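 note: plate controls were DMSO wells for no effect and camptothecin positive control wells for full effect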
#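 Read-out is percentage of cells bearing a perinucleolar compartment, from automated 20x imaging of fixed, Hoechst-stained PC3M PTB-GFP cells. Cells were seeded 4 h, then exposed 16 h to compound (23 nl of library stock) in duplicate plates.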
# ALDH1A1 block: inhibitors of human aldehyde dehydrogenase 1A1 | Purified ALDH1A1, NADH fluorescence, propionaldehyde substrate | Potency, µM (series often up to 75.3 µM), without a hit: top-dose activity, negative = inhibition, usual class: inhibitors | hit rate 7.3% among 220,000 | AID 1030; active = well fitted inhibition curve with a large enough effect, not every such curve was filed as active; inconclusive = small, poorly fitted or top-dose-only effect, or another doubt; inactive = no such curve, though single readings can be large or run the other way;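 note: potency is the fitted concentration of half-maximal effect; plate controls were no enzyme wells and a reference inhibitor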
# IMPase Li inh: IMPase inhibition in cells with lithium potentiation; Potency, µM (titrated, usually from 59.4 µM), without a hit: at the highest dose activity, negative = IMPase inhibition, hits mostly inhibitors; CHO-M1 cells, IP1 TR-FRET (IP-One), carbachol + lithium; hit rate 0.35% among 210,000;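 note: IP1 builds up when IMPase is blocked and the TR-FRET signal falls; potency is the fitted concentration of half-maximal effect; plate controls were basal vehicle for no effect and high inhibitor control for full effect; nearly all actives have a fitted effect of over 50% in size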
#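 CHO cells stably expressing M1 receptor (2000/well) were cultured 16–30 h, then exposed to compounds with a small lithium addition for 30 min at 37C. IP1 was measured by TR-FRET competition; AC50 from Hill fits.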
# HPGD inh: blocks human HPGD enzyme activity; P15428; purified HPGD, NADH fluorescence kinetic, PGE2 substrate; Potency, µM, inactives show top-dose activity change, negative = inhibition, actives largely listed as inhibitors; hit rate 4.3% among 150,000; active = well fitted inhibition curve with a large enough effect, not every such curve was filed as active; inconclusive = small, poorly fitted or top-dose-only effect, or another doubt; inactive = no such curve, though single readings can be large or run the other way; note: potency is the fitted concentration of half-maximal effect
# Target sequence (P15428 whole entry, looked up): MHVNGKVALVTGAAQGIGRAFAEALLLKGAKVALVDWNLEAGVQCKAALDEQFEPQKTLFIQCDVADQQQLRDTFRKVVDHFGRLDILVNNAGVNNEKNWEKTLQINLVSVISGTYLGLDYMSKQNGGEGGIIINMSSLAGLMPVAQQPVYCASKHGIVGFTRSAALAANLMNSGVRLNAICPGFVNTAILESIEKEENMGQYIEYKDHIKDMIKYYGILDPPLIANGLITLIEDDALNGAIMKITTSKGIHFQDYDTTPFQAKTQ
#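 NADH formation kinetics: reaction with 30 uM PGE2 and 1 mM NAD+ (final), 20 nM enzyme, Tris-HCl pH 8 with Tween 20, after 15 min compound preincubation at room temperature. Fluorescence change, last versus first of five reads.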
# An asterisk follows results filed as active; ? = inconclusive; . = no result given; [ ] = remark or other dose. Compounds with a hit are over-represented: about 11% of the library has one in this group of screens. Unless noted, calls come from the whole dose curve; as a rule, active = well fitted curve in the direction sought with a large enough effect; inconclusive = small, poorly fitted or top-dose-only effect, or another doubt; inactive = no such curve, though single readings can be large; an effect the other way counts as inactive or inconclusive. Unless noted, % is set by controls: 0 for no effect and ±100 for the full control effect.
SMILES,12-hLO inh,IMPase inh,PNC inhibitor,ALDH1A1 block,IMPase Li inh,HPGD inh
CC(C)c1onc(C(=O)N2CCOCC2)c1[N+](=O)[O-],.,.,.,0%,-7%,.
CC(Nc1oc(-c2ccccc2)nc1-c1ccc(C(F)(F)F)cc1)c1ccccc1 (stereo not drawn),0%,.,.,6%,2%,-10%
COC(=O)[C@@]1(Cc2ccc(OC)cc2)[C@@H]2C(=CC(=O)[C@H]2CC(=O)C(=O)N(C)C)CN1C(=O)c1ccccc1,-2%,.,-10,5%,4%,-1%
Cc1ccccc1-n1nnnc1-c1ccccc1,-3%,2,17,4.5µM*,1%[38.3 µM],-13%
COc1ccc(N=C2CCS(=O)(=O)c3sccc32)cc1,.,.,.,10µM*,0%,.
CC(C)c1cc(NC(=O)CCl)on1,.,.,.,1.6µM*,10%,.
O=C(CNc1ccc(F)cc1)c1ccccc1,.,.,.,13µM*,5%,.
COc1ccccc1Nc1nc(-c2cccs2)cs1,-18%,7,-23,4µM*,5%[38.3 µM],-29%
CC(=O)Nc1cccc(NC(=O)CSc2ncc(-c3ccc(Cl)cc3)n2Cc2ccco2)c1,-8%,13,-17,-10%,43%[38.3 µM],-24%
COc1cc(C/C=C/c2ccccc2)c(OC)cc1O,-4%,.,.,?,10%,-7%
Cc1ccc(S(=O)(=O)/C(C#N)=C/c2c(Oc3ccc(Cl)cc3)nc3c(C)cccn3c2=O)cc1,2%,.,48,9%,0%,-10%
CC(C)CCN(CCC(C)C)C(CO)(CO)CO,.,.,.,28µM*,-2%,.
CCCc1nc(SCC(=O)N2CCC(Cc3ccccc3)CC2)c2c(=O)n(C)c(=O)n(C)c2n1,-5%,4,?,18µM*,51%[38.3 µM],-17%
COc1ccc(NC(=O)N2CC3(CCN(S(=O)(=O)c4ccccc4)CC3)C2)cc1,0%,.,.,4%,10%,-1%
Oc1ccc(CNc2ccc(F)cc2)c2cccnc12,?,-7,9,8.9µM*,-14%[38.3 µM],-18%
Cn1c(-c2ccc(F)cc2)cnc1NCc1ccc(C#N)cc1,-13%,1,-10,5µM*,0%[38.3 µM],-14%
CCC(OC(=O)c1cccs1)C(=O)NCc1ccco1 (stereo not drawn),6%,6,-101*,22µM*,27%[38.3 µM],-15%
N#C/C(=C/c1cn(Cc2ccc(F)cc2)c2ccccc12)C(=O)Nc1cccc(Cl)c1,.,0,.,.,.,.
O=C(O)CCn1cnc2c(=S)nc[nH]c21,-2%[11.4 µM],.,.,-12%[13.5 µM],1%,0%
Cc1ccc(S(=O)(=O)NNC(=O)c2sccc2-n2cccc2)cc1,-9%,0,?,10µM*,6%[38.3 µM],-7%
COc1ccc(/C=N/N2CCOCC2)cc1OCc1ccccc1,.,.,.,?,6%,.
CC1(C)SC2C(N3C(=O)C(c4ccccc4)NC3(C)C)C(=O)N2C1C(=O)O (stereo not drawn),-2%,.,.,-5%,9%,-20%
CCCCNS(=O)(=O)c1ccc2nc(SCC(=O)Nc3ccccc3Cl)[nH]c2c1,-1%,-4,-6,?,.,.
CCC(C)NC(=O)C1CCCN1S(=O)(=O)c1ccc(Cl)cc1 (stereo not drawn),-1%,-5,-119*,7%,10%,-12%
CCOC(=O)c1cnc(SC)nc1Sc1ccccc1Cl,0%,11,-104*,6%,35%[38.3 µM],16µM*
SMILES,12-hLO inh,IMPase inh,PNC inhibitor,ALDH1A1 block,IMPase Li inh,HPGD inh
Cn1c(SCC(=O)c2ccc3c(c2)OCO3)nnc1C1COc2ccccc2O1 (stereo not drawn),1%,3,30,?,-1%,-23%
O=C(c1ccc(Cl)cc1)c1cnc(Nc2ccccc2Cl)s1,-5%,-8,11,-3%,-20%[38.3 µM],-23%
O=C(NC(=S)Nc1ccc2c(c1)OCCO2)c1ccc(F)cc1Cl,2%,.,-14,?,4%,-7%
Cc1cc(=O)oc2cc(OCC(=O)Nc3c(C(C)C)cccc3C(C)C)ccc12,.,-11,.,.,.,.
COc1ccc(NC(=O)C(c2ccccc2)N2CCN(c3ccccn3)CC2)cc1Cl (stereo not drawn),.,.,.,8.9µM*,34%,.
Cc1ccc(NC(=S)NNC(=S)NCc2ccccc2)cc1,?,1,-17,0.63µM*,1%[38.3 µM],-27%
Cc1ccccc1-n1ncc2c(SCC(=O)N3c4ccccc4CC3C)ncnc21 (stereo not drawn),-2%,4,17,14µM*,11%[38.3 µM],3%
O=C(/C=C/c1ccco1)NCc1ccc2c(c1)OCO2,.,.,.,20µM*,3%,.
CC1(C)Cc2ccccc2-c2nnc(-c3ccccc3)n21,-2%,-6,2,-1%,13%[38.3 µM],-2%
COc1ccc2[nH]c(=O)c(CN(Cc3ccco3)C(c3nnnn3Cc3ccccc3)C(C)C)cc2c1 (stereo not drawn),-12%,7,-9,?,7%[38.3 µM],?
COc1ccc(NC(=O)CSc2ccccn2)cc1OC,-5%,2,10,-6%,0%[38.3 µM],-17%
O=C(Cn1ncc(Cl)c(Cl)c1=O)c1ccc(Cl)cc1,-5%,.,-10,8.9µM*,-2%,-8%
Cc1ccc(Cn2ccsc2=NC(=O)CCl)cc1,.,.,.,10µM*,0%,.
COc1ccc(OC)c2c(=S)c3ccccc3[nH]c12,25µM*,31,.,1.6µM*,34%,5µM*
CCNc1ccc(Br)cc(C(=O)/C=C/c2ccc3c(c2)OCO3)c1=O,?,0,-21,18µM*,-1%[38.3 µM],?
Cc1ccc(CNc2oc(-c3ccco3)nc2S(=O)(=O)c2ccccc2)cc1,-5%,16,-5,28µM*,10%,-25%
O=S(=O)(NCC(c1cccnc1)N1CCOCC1)c1ccc(Cl)cc1 (stereo not drawn),.,.,.,28µM*,0%,.
Cc1ccc(-n2c(=O)c3sccc3n(Cc3cc(=O)n4ccccc4n3)c2=O)cc1F,-6%,-2,-6,?,-2%,?
C/C=C(\C)C(=O)O[C@H]1C[C@@]2(C)CCC(C(C)C)C2(O)CC[C@@]1(C)O (stereo partly drawn),.,.,.,-5%,11%,-2%
Cc1cnc(NC(=O)CSc2nnc(COc3c(C)cccc3C)o2)s1,5%,6,-119*,-6%,1%,-7%
C#CCOc1ccc(-c2nnc(Nc3cccc(C)c3)c3ccccc23)cc1,.,-2,.,.,.,.
CCOC(=O)C1=C(N)OC2=C(C(=O)CC(C)(C)C2)C1c1cc(CSc2nnnn2C)cs1 (stereo not drawn),.,.,.,1µM*,28%,.
